Source: the supplement of paper PMC11732987, “Enantioselective OTUD7B fragment discovery through chemoproteomics screening and high-throughput optimisation” (Communications Chemistry, 2025)

Legend:
Assay in all cases: log2 ratio of Biotin-Ahx-Ub-VS probe labelling (fragment/DMSO); higher = less target engagement (more negative = stronger competition), active = hit call of the paper (q ≤ 0.05, log2 ratio ≤ -1)
Settings in all cases: compound concentration: 200 uM; treatment time: 3 h
USP34 = USP34 (UniProt Q70CQ2)
Method in brief: (§1)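 HEK293T lysate, 495 µg per sample in Tris/CHAPS/IGEPAL buffer with protease inhibitors, was treated in triplicate with fragment at 200 µM or vehicle for 3 h and then with Biotin-Ahx-Ub-VS at 0.5 µM final for 1 h. Labelled DUBs were NeutrAvidin-enriched, digested with LysC and trypsin, and run by diaPASEF LC-MS/MS. Spectronaut label-free quantities were global-median-normalised, and values are average log2 fragment/vehicle ratios by unpaired t-test on proteins with ≥2 unique peptides.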

USP36 = biological target: T1, USP36 (UniProt Q9P275)
T1 sequence (whole entry): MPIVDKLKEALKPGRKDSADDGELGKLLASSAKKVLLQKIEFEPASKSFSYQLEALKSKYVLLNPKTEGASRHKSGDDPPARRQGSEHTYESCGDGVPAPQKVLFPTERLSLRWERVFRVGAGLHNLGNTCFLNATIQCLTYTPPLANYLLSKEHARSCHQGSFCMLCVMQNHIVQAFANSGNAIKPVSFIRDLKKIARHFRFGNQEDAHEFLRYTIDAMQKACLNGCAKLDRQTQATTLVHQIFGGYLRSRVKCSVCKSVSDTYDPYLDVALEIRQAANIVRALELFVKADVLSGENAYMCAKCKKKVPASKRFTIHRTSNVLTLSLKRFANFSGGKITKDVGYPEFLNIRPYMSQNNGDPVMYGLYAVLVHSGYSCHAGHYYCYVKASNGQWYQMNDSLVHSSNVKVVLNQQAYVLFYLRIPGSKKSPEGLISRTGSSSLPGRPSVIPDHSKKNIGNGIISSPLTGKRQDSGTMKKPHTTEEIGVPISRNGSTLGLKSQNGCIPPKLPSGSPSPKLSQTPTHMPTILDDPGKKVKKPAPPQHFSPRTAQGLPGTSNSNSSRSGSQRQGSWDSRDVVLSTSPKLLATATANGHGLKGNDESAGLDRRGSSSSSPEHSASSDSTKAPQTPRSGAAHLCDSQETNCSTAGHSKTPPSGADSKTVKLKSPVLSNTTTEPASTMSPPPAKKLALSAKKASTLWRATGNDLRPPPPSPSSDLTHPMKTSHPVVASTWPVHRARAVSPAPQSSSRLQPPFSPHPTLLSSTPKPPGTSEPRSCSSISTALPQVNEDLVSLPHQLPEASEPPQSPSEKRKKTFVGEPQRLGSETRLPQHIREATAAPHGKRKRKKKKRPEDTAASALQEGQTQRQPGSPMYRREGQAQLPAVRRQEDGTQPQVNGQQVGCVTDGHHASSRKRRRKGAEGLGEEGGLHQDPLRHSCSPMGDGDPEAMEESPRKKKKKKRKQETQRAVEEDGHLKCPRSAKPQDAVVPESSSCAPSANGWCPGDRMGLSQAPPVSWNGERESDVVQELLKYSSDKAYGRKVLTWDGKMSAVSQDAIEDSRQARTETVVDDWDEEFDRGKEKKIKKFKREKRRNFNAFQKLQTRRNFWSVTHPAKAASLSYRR
Method in brief: as §1

USP38 = biological target: T2, USP38 (UniProt Q8NB14)
T2 sequence (whole entry): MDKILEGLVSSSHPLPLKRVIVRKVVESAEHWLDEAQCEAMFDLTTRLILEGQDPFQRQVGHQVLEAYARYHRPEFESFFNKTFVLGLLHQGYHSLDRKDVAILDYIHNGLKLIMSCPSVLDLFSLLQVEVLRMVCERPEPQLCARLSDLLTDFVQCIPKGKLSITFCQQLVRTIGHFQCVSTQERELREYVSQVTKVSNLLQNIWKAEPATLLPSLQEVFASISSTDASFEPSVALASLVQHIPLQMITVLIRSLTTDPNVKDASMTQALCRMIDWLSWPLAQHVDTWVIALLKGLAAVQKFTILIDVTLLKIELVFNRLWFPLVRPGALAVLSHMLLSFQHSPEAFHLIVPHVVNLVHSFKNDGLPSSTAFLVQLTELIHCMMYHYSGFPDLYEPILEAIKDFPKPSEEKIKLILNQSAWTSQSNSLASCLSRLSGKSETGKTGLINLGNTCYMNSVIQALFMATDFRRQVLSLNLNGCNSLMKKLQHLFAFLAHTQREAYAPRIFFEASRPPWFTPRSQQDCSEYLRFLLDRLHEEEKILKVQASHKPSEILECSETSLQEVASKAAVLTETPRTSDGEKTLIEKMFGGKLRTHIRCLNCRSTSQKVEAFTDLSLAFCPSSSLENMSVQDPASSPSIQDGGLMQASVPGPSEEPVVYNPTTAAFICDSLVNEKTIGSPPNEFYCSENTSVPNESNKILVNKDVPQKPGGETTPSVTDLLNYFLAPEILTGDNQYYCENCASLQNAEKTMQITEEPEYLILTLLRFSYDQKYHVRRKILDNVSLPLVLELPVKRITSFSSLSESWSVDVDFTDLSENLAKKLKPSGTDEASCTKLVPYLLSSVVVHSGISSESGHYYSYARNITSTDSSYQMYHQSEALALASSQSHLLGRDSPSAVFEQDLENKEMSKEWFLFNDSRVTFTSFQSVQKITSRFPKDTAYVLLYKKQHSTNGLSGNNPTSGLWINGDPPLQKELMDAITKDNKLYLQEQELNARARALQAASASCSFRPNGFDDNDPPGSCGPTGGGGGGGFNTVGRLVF
Method in brief: as §1

USP39 = biological target: T3, USP39 (UniProt Q53GS9)
T3 sequence (whole entry): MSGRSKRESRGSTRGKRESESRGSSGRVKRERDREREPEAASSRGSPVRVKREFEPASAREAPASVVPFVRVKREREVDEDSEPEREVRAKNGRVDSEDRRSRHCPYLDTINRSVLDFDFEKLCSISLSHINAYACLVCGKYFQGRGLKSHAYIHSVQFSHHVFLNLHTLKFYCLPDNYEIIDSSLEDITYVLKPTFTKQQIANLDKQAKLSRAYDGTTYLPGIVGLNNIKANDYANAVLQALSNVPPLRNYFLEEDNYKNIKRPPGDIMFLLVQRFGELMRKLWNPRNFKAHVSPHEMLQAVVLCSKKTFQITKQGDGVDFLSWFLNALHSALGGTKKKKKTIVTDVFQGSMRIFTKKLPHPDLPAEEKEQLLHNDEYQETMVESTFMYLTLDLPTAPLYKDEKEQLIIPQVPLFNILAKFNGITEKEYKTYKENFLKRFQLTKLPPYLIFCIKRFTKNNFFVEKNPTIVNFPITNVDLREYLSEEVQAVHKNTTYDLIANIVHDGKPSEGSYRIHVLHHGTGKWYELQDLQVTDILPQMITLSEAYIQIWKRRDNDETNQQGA
Method in brief: as §1

USP4 = biological target: T4, USP4 (UniProt Q13107)
T4 sequence (whole entry): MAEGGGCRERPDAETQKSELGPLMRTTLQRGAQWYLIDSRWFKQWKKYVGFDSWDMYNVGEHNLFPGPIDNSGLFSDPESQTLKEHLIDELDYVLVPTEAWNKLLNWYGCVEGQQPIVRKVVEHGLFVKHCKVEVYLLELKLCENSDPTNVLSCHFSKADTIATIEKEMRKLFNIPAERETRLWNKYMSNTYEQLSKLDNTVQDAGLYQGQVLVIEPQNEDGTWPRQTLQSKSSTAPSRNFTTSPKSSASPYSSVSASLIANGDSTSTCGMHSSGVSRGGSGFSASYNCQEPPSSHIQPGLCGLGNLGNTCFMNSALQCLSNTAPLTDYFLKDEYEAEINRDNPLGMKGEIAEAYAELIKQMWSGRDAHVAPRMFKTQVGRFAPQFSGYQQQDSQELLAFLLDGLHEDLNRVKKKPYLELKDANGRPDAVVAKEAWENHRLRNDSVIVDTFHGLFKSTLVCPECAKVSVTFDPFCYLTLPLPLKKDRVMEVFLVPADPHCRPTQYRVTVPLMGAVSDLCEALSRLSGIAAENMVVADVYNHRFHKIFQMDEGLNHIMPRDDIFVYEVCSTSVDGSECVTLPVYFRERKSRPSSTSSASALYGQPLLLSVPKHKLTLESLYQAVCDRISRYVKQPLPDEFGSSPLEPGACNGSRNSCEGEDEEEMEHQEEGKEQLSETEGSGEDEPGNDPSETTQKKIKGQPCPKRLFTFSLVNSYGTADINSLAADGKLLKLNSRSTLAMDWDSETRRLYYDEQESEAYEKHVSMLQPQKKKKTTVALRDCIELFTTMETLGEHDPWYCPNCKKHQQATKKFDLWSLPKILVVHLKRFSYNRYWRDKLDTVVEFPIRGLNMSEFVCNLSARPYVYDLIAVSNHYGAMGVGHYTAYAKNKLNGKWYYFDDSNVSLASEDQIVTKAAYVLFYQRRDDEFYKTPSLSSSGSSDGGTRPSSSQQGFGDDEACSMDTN
Method in brief: as §1

Measured: log2 ratio of Biotin-Ahx-Ub-VS probe labelling

Chain of USP34 (Q70CQ2 whole entry, the tested form may be a part): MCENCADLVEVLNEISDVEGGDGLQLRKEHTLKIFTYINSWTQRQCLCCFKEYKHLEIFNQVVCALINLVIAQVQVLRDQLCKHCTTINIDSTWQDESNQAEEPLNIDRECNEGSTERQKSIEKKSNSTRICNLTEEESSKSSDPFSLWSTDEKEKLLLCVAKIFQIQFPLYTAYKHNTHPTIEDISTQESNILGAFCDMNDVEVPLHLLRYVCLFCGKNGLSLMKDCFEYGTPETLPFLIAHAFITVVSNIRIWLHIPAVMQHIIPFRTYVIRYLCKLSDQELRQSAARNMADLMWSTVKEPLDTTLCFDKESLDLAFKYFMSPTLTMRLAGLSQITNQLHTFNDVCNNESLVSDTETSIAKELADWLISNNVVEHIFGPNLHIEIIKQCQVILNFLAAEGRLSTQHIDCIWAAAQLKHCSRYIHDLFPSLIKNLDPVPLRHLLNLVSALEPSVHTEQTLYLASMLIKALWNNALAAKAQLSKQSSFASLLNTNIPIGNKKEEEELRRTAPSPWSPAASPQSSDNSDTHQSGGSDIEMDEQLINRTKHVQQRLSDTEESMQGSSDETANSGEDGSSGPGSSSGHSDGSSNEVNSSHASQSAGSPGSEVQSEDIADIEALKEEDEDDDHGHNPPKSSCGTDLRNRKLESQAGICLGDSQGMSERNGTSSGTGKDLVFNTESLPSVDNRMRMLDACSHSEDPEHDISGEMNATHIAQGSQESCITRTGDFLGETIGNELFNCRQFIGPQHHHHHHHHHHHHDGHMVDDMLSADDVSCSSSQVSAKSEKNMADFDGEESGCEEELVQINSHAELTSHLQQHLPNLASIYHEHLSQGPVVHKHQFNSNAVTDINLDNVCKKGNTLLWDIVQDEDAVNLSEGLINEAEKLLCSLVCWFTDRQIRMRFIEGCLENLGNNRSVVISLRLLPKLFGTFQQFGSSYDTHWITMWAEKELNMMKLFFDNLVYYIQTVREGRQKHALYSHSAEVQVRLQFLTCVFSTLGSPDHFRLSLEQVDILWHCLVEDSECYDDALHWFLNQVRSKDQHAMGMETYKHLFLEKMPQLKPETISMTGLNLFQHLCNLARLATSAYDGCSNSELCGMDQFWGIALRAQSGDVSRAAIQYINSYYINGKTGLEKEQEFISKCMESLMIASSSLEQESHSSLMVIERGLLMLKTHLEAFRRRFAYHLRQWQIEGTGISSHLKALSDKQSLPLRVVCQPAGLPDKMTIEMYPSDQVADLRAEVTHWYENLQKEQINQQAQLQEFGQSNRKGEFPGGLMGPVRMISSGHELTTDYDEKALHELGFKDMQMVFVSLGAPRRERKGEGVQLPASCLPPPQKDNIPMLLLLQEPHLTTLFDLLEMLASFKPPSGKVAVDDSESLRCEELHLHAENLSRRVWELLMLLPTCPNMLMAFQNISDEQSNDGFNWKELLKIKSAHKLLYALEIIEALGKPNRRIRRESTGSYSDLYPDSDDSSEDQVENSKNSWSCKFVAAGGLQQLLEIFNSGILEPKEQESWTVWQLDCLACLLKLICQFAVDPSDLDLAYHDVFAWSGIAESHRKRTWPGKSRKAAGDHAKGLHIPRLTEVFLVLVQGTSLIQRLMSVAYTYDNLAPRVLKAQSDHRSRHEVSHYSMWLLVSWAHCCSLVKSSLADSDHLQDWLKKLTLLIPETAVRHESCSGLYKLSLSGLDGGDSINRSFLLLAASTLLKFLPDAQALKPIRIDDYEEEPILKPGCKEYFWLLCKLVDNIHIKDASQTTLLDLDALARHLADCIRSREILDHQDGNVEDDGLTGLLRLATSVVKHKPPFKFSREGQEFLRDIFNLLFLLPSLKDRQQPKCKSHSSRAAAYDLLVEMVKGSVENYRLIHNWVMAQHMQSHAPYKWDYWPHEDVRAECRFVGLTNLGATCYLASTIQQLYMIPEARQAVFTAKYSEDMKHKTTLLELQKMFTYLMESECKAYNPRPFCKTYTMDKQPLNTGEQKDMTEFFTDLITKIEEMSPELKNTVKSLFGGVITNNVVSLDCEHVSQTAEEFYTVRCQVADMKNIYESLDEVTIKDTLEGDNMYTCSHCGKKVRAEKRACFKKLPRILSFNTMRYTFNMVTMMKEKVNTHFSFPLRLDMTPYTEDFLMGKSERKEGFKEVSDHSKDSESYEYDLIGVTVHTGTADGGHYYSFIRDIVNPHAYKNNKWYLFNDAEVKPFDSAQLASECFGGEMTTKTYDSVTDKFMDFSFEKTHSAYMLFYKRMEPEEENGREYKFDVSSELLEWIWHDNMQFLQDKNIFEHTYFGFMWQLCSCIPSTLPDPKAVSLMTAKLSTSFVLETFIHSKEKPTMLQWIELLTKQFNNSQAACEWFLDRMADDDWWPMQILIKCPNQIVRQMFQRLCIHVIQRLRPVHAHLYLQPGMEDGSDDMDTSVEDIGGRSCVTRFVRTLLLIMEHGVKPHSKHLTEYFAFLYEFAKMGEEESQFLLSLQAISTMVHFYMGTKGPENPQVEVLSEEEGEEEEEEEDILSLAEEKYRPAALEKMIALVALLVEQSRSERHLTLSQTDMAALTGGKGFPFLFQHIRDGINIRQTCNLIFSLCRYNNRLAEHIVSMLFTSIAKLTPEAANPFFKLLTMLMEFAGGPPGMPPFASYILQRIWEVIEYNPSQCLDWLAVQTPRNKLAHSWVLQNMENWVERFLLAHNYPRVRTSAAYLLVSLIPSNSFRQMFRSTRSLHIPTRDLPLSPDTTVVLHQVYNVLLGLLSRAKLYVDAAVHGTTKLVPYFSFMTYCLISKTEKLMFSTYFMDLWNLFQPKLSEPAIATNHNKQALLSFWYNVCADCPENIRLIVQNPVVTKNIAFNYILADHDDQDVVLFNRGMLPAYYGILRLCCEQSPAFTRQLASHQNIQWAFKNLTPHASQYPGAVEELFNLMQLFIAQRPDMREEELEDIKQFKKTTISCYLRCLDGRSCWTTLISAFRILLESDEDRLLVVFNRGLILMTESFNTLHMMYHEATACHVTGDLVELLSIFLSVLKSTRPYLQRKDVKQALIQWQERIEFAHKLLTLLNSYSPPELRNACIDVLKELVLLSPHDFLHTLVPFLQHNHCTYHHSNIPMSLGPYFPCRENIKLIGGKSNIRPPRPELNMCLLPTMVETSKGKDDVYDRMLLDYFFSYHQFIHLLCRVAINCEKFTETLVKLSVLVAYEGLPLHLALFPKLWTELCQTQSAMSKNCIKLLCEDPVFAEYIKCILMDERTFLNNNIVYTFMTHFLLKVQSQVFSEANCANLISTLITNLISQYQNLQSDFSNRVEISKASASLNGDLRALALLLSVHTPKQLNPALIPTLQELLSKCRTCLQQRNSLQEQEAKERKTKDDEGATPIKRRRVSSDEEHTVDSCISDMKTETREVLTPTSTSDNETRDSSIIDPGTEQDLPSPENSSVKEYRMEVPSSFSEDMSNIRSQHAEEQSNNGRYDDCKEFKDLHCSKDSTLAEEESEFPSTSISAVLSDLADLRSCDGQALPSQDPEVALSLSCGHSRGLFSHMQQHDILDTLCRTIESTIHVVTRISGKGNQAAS

Cc1ccc(CC(CO)CNC(=O)CCl)cc1 (stereo not given)
inactive: USP34 -0.117 | USP36 -0.19 | USP38 -0.239 | USP39 -0.321 | USP4 -0.14
